PAFAH1B2 FP inh: PAFAH1B2 (human) inhibition; inhibition, % at 3.39 µM; actives 1.2% (n = 340,000); recombinant PAFAH1B2, FP-rhodamine activity probe, fluorescence polarization;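 active means inhibition above the mean of all tested compounds plus 3 SD, cut at about 24% in these data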;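 further: 0% = enzyme with DMSO and 100% = wells lacking PAFAH1B2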
PAFAH2 inh: inhibitors of human PAFAH2 | actives 0.99% (n = 340,000) | AID 492956 | recombinant PAFAH2, FP-rhodamine activity probe, fluorescence polarization | inhibition, % at 3.39 µM;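 active means inhibition above the mean over all tested compounds plus 3 SD, cut at about 30% in these data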;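 further: inhibitors block probe labeling of enzyme so polarization drops; 0% = enzyme with DMSO and 100% = wells lacking PAFAH2 protein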
Rin1 Abl inh: inhibitors of human Rin1-Abl protein interaction. P00519+Q13671. TR-FRET Rin1/Abl binding, biochemical. actives 0.4% (n = 360,000). inhibition, % at 7.35 µM; in the data active means inhibition above about 5%, passing the limit was not always enough
pPAFAH FP inh: inhibitors of human plasma PAF acetylhydrolase (pPAFAH). Q13093. recombinant pPAFAH, FP-rhodamine probe fluorescence polarization. inhibition, % at 3.39 µM. actives 1.5% (n = 330,000);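 active means inhibition above the mean inhibition across the screen plus 3 SD, cut at about 25% in these data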;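 further: inhibitors block binding of the rhodamine activity-based probe so polarization drops; 0% = enzyme with DMSO and 100% = wells lacking pPAFAH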
PAFAH1B3 FP inh: blocks human PAF acetylhydrolase 1B catalytic subunit 3 | Q15102 | AID 492972 | actives 0.28% (n = 340,000) | recombinant PAFAH1B3, FP-rhodamine probe, fluorescence polarization | inhibition, % at 3.39 µM;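 active means inhibition above the screen-wide average of all tested compounds plus 3 SD, cut at about 25% in these data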;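 further: 0% = enzyme with DMSO only and 100% = wells lacking PAFAH1B3 protein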
E coli Lon inh: inhibitors of E. coli Lon protease; P0A9M0; purified E. coli Lon protease, fluorescence polarization; inhibition, % at 7.94 µM; actives 0.42% (n = 360,000); in the data active means inhibition above about 13%, passing the limit was not always enough;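 further: 0% = enzyme with probe and DMSO and 100% = no enzyme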
PAFAH2 FP conf: PAFAH2 (human) inhibition, confirmed; actives 65% (n = 2,300); shares compounds with PAFAH2 inh; inhibition, % at 3.39 µM; recombinant PAFAH2, FP-rhodamine activity probe, fluorescence polarization;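 active means mean inhibition over three repeats above a set limit taken from the earlier primary screen, cut at about 30% in these data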;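 further: inhibitor blocks binding of rhodamine activity probe so polarization falls; 0% = enzyme with DMSO and 100% = wells lacking PAFAH2 protein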
The depositor's hits bear a star; . = not tested or not shown. Shown are actives, neighbours in structure and some others; about 3.1% of the full set was active somewhere.

SMILES | PAFAH1B2 FP inh | PAFAH2 inh | Rin1 Abl inh | pPAFAH FP inh | PAFAH1B3 FP inh | E coli Lon inh | PAFAH2 FP conf
COc1ccccc1C1C(C(N)=O)=C(C)Nc2nc(-c3ccc(Cl)cc3)nn21 (configuration not stated) | -3 | -2 | -1 | 0 | 3 | -1 | .
COc1ccc(CCNC2=C(Cl)C(=O)N(CCc3ccccc3)C2=O)cc1OC | 1 | 3 | 2 | 5 | 3 | -7 | .
COc1cc(OC)cc(-c2c(-c3ccc(F)cc3)c3cc(-c4cnc(OC)nc4)ccc3n2C)c1 | -3 | 5 | 2 | 4 | 6 | -5 | .
Cc1cccc2c(=O)oc(-c3ccccc3Cl)nc12 | 4 | 49* | 1 | 8 | 5 | -4 | 40*
CCCCS(=O)(=O)N1CCCC(C(=O)Nc2ccc3c(c2)CCC3)C1 (configuration not stated) | 4 | -6 | 0 | 7 | 6 | -12 | .
N#Cc1ccccc1NC(=O)COC(=O)c1ccc2c(c1)OCO2 | 4 | 62* | 1 | 4 | 8 | -2 | 53*
COc1ccccc1C(=O)OCC(=O)NC12CC3CC(CC(C3)C1)C2 | 2 | 74* | 0 | . | 9 | 10 | 82*
COc1ccc(CN2CCSCC2)c(C)c1C | 1 | -3 | 1 | . | -3 | 10 | .
N#CC1(C#N)C(c2ccccc2)OC23CCCCCC2C1(C#N)C(=N)O3 (configuration not stated) | 3 | 12 | -2 | 4 | -2 | 9 | .
CCOC(=O)C1CCCN(C(=O)c2cc(OC)ccc2Br)CC1 (configuration not stated) | . | . | -1 | . | . | 5 | .
CCOC(=O)N1CCC(N2C(=O)c3ccc(C(=O)Nc4ccc(OC)cc4)cc3C2=O)CC1 | 2 | -1 | -2 | 3 | 0 | -1 | .
N#CCCN(C(=O)COC(=O)c1cc(=O)[nH]c2ccccc12)c1ccccc1 | 4 | 4 | -1 | 6 | 6 | -4 | .
Cn1ccc(C(=O)OCC(=O)Nc2ccccc2)n1 | 1 | 73* | 1 | . | 7 | -1 | 78*
O=C(COC(=O)c1ccc(Br)o1)NCC1CCCCC1 | 5 | -5 | 1 | 8 | 5 | 4 | .
O=C(CN1C(=O)C(=O)N(CCC2=CCCCC2)C1=O)Nc1ccc(F)cc1F | 17 | 5 | 1 | 1 | 4 | -9 | .
COc1ccc(OC)c(C2=NOC(C(=O)NCc3cccs3)C2)c1 (configuration not stated) | 2 | -1 | 1 | 4 | -4 | -8 | .
COc1cccc(NC(=O)COC(=O)C2CC2)c1 | 4 | 69* | 4 | 1 | 8 | -5 | 57*
COc1ccc(/C=C/C(=O)OCC(=O)NC(C)CCc2ccccc2)cc1 (configuration not stated) | 7 | 68* | 3 | 7 | 7 | -9 | 55*
Cc1ccc(NC(=O)COC(=O)c2ccco2)cc1 | 5 | 62* | 0 | 1 | 5 | 15 | 53*
CC(NC(=O)COC(=O)c1c[nH]c2ccccc12)c1ccccc1 (configuration not stated) | 3 | 55* | 3 | 8 | -6 | 3 | 52*
O=S(=O)(Nc1ccccc1)c1ccc(F)cc1 | 2 | 1 | -3 | 13 | 12 | 7 | .
COc1ccccc1CNC(=O)COC(=O)/C=C/c1cccs1 | 5 | 50* | -1 | 14 | 6 | -5 | 37*
O=C(COC(=O)c1cccc(S(=O)(=O)N2CCCCC2)c1)NC1CCCCC1 | 2 | 77* | 1 | 6 | 11 | 2 | 76*
CCOC(=O)/C=C/C(=O)OCC(=O)Nc1ccc(Cl)cn1 | -6 | -2 | 0 | 2 | -1 | -8 | .
O=C(COC(=O)/C=C/c1ccccc1)NCCc1ccc(F)cc1 | 7 | 61* | 1 | 19 | 7 | -1 | 42*
SMILES | PAFAH1B2 FP inh | PAFAH2 inh | Rin1 Abl inh | pPAFAH FP inh | PAFAH1B3 FP inh | E coli Lon inh | PAFAH2 FP conf
CC(C)(C)C(=O)O/N=C1\CCS(=O)(=O)c2sccc21 | 6 | 41* | 1 | 2 | -8 | -6 | 34*
CCn1c(=O)cc(OCC(=O)N2CCN(c3cccc(C(F)(F)F)c3)CC2)c2ccccc21 | -1 | -9 | -4 | 9 | -3 | -6 | .
O=C(COC(=O)c1ccco1)NC1CCCCC1 | -5 | 80* | -2 | 10 | -1 | 6 | 68*
O=C(COC(=O)CC1CC2CCC1C2)Nc1ccc(Cl)c(S(=O)(=O)N2CCOCC2)c1 (configuration not stated) | 5 | 69* | 3 | 9 | -3 | -2 | 59*
Cc1ccc(S(=O)(=O)Nc2cccc(-c3cn4ccsc4n3)c2)cc1 | 6 | -9 | 1 | 0 | 2 | -4 | .
Cc1noc(C)c1S(=O)(=O)NCc1cccc(Cl)c1 | -5 | -4 | 3 | 5 | -2 | 4 | .
O=C(COC(=O)c1ccc(Cl)nc1)Nc1ccc(Cl)cc1 | 3 | 36* | -2 | . | 4 | 17 | 33*
C=C1CCN([C@H](C(=O)OCc2ccc(C)cc2)C(C)C)S(=O)(=O)c2ccccc21 | 1 | 126* | 0 | 2 | 8 | -2 | 0
CCC(CC)NC(=O)COC(=O)c1cc(Br)ccc1Cl | 3 | 33* | 1 | 6 | 0 | 2 | 26
COc1ccc(CCCNC(=O)C2(C)Cc3c(-c4cccc(C(N)=O)c4)ccnc3O2)cc1 (configuration not stated) | . | . | 4 | . | . | -5 | .
Cc1ccsc1C(=O)OCc1nc2ccccc2c(=O)[nH]1 | 2 | 38* | -1 | 2 | 8 | 15 | 26
N/C(Cc1ccc(Cl)cc1)=N\OC(=O)c1ccccc1 | 8 | 83* | -3 | 2 | 3 | -12 | 76*
O=C(Nc1ccc2c(c1)OCO2)c1cccc(S(=O)(=O)N2CCOCC2)c1 | -2 | 2 | 0 | 2 | 2 | -10 | .
O=C(COC(=O)c1ccco1)NCc1ccccc1Cl | 3 | 58* | 4 | -5 | 1 | 5 | 38*
O=C(Nc1ccc(Cl)cc1)[C@@H]1[C@@H]2C(=O)N(c3ccc(Cl)cc3)C(=O)[C@@H]2[C@H]2C=CC=NN21 | -2 | 33* | 7 | 24 | 3 | -6 | -3
CN(Cc1ccccc1)C(=O)[C@@H]1CCCN1C(=O)[C@@H]1CCCN1C(=O)c1cccc2ccccc12 | . | . | . | . | . | -6 | .
Cc1ccc(NC(=O)c2ccccc2NS(=O)(=O)c2ccc(Cl)s2)cc1 | 11 | 71* | 1 | 9 | 1 | -4 | 74*
CC1(C)CC(=O)C2=C(C1)Nc1ccccc1NC2c1ccc([N+](=O)[O-])cc1 (configuration not stated) | 4 | -3 | 1 | 6 | -1 | 1 | .
O=C(OCC1CC(c2ccccc2)=NO1)c1ccco1 (configuration not stated) | -2 | 33* | 2 | -7 | 8 | -6 | 24
